# PTHR1 ag = agonists of human PTHR1 parathyroid hormone receptor; Potency, µM (series often up to 115 µM), hits mostly activators; 410,000 compounds, 0.075% hits; HEK293 GP2 PTHR1 cells, GloSensor cAMP luminescence, 1 h; Q03431; also: nearly all actives have a fitted effect of over 55% in size
#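 HEK-293-derived GP2 cells expressing PTHR1 and a GloSensor cAMP reporter, 3,000/well, plated overnight, given luciferin plus IBMX (each 0.5 mM as added) for 1 h at 37 °C, then compound for 1 h at 37 °C. Luminescence was read after 15 min at room temperature.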
# D3 antag = antagonists of human D3 dopamine receptor; P35462; D3R cells, DiscoveRx beta-arrestin luminescence, antagonist mode; active compounds read low; max response, negative = inhibition, %; 360,000 compounds, 2.5% hits; in the data active = max response below about -50%; inconclusive = no clear call, values can overlap the other calls
# Target sequence (P35462 whole entry, looked up): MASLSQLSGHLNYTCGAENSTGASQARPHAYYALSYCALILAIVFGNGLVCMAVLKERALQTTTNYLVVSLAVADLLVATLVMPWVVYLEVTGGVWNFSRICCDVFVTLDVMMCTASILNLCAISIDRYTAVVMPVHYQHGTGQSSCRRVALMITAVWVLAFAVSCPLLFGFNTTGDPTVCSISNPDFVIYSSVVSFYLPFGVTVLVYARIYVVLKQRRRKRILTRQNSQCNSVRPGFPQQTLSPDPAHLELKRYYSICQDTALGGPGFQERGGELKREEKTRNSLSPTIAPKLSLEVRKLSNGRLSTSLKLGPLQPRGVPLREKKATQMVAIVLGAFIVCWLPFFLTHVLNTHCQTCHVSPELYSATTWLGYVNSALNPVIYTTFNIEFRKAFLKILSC
#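 Cells expressing the human receptor were seeded at 1500 cells/well, incubated overnight at 37 degrees C in 5% CO2, then exposed to library compounds with dopamine controls for 90 minutes at 37 degrees C before luminescent detection.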
# CBFb RUNX1 block = CBF-beta/RUNX1 interaction disruption; AlphaScreen CBFb-His/RUNX1-biotin binding, biochemical; Potency, µM (doses to about 59.8 µM), most hits filed as inhibitors; 230,000 tested, under 10 active; AID 1477
#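 Read-out: AlphaScreen. Format: His-CBF-beta with biotinylated RUNX1 (30 nM each) preincubated 20 min, compound 15 min, Ni-chelate plus streptavidin beads 90 min; room temperature throughout.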
# D3 ag = D3 dopamine receptor (human) agonism. AID 652048. max activation, %. P35462. D3R DiscoveRx beta-arrestin cells, luminescence, 90 min. 410,000 compounds, 0.58% hits; in the data active = max activation above about 30%
#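 Agonist mode: compounds and dopamine controls were applied to plated cells for 90 min at 37 degrees C after an overnight attachment at 1500 cells/well. Luminescent read-out followed 30 - 60 minutes at room temperature with DiscoveRx detection reagent.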
# MBNL1 CUG block = inhibitors of human MBNL1 binding to CUG repeat RNA; Q9NR56; TR-FRET MBNL1-His/biotin-(CUG)12 binding, 665/545 ratio; Potency, µM (highest dose often 57.5 µM), actives largely listed as inhibitors; 280,000 compounds, 0.036% hits; active = well fitted inhibition curve with a large enough effect in the signal ratio, with a control signal flat, not every such curve was filed as active; inconclusive = small, poorly fitted or top-dose-only effect, or effect the other way, or a change in a side signal; inactive = no such curve, though single readings can be large or run the other way; the % refers to the signal ratio
#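 Inhibition of protein-RNA binding appears as loss of TR-FRET between terbium anti-His antibody on MBNL1-His and streptavidin-XL665 on biotin-(CUG)12. Activity is normalized to buffer-only and uninhibited-complex controls.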
# a7 integrin act = integrin-mediated muscular dystrophy alleviation activation; alpha7betagal myoblasts, beta-gal FDG fluorescence, 48 h; Potency, µM (top dose mostly 38.3 µM), most hits filed as activators; 350,000 compounds, 0.064% hits; also: nearly all actives have a fitted effect of over 60% in size
#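 alpha7betagal+/- myoblasts (passage 13, 250/well) treated 48 h at 37C with compounds at 1:260 dilution of DMSO stock. Lysed, then beta-galactosidase activity read as FDG fluorescence (ex 480/em 540) after 30 min, with pre-read for autofluorescence.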
# Hits are given with their value; 0 = inactive; ? = inconclusive; - = not tested or not shown; ! = not confirmed by another sample; [ ] = dose if it differs, or a comment. Most compounds without a hit are left out; they make up all but 2.8% or so of the library. Unless noted, calls follow the shape of the dose curve; as a rule, active = well fitted curve in the direction sought with a large enough effect; inconclusive = small, poorly fitted or top-dose-only effect, or another doubt; inactive = no such curve, though single readings can be large; an effect the other way counts as inactive or inconclusive.
SMILES,PTHR1 ag,D3 antag,CBFb RUNX1 block,D3 ag,MBNL1 CUG block,a7 integrin act
CCOC(=O)COc1ccc2ccccc2c1/C=C/[N+](=O)[O-],0,-52.0,0,0,0,0
C=CCc1ccccc1OCCNCc1ccccc1,0,-88,0,0,0,0
CN(C)c1ccc(Cc2cc3c(O)ccc(O)c3cc(Cc3ccc(N(C)C)cc3)c2=O)cc1,0,-51.1,-,0,-,0
CCNC(=O)COC(=O)c1cc(-c2ccco2)nc2ccccc12,0,0,?,0,?,5.6µM
CN(C)S(=O)(=O)c1cccc(NC(=O)COC(=O)CNC(=O)c2ccccc2F)c1,0,0,0,0,0,0
OCCC1CN(CCCc2ccccc2)CCN1Cc1ccccc1 (stereo not drawn),0,-82,0,0,0,0
Cc1ccc(OCC(O)CN2CCN(c3ccccc3)CC2)cc1 (stereo not drawn),0,-74.9,0,0,0,0
CC1(C(=O)NS(=O)(=O)c2cccc(OC(F)F)c2)CCN1C(=O)c1cccc(F)c1 (stereo not drawn),0,0,-,0,-,-
Cc1cccnc1N(C(=O)Nc1ccccc1)C1=NCC(C)(C)S1,0,0,0,0,0,0
COc1cc2c(C#CCCO)c(-c3ccsc3)oc(=O)c2cc1OC,0,0,-,0,-,0
NC(=O)c1c(N)[nH]c(C(=O)c2ccccc2)c1-c1ccccc1Br,0,-52,-,0,-,-
Cc1cccc(N2CCN(C(=O)C3CCN(Cc4nc(-c5ccc(Cl)cc5)oc4C)CC3)CC2)c1C,0,-,-,0,-,-
CCCS(=O)(=O)N1CCCC(C(=O)NCCCN2CCN(c3cccc(Cl)c3)CC2)C1 (stereo not drawn),0,0,0,0,0,0
c1ccc(-c2csc(CN3CCCCC3)n2)cc1,0,-50,-,0,-,0
CC(C)NC(=O)c1cc(C2CCCCN2C(=O)c2ccc(C#N)cc2)on1 (stereo not drawn),0,0,-,0,-,-
FC(F)(F)c1ccc(N2CCN(Cc3ccc4c(c3)OCO4)CC2)nc1,0,0,0,0,0,0
COc1ccc(-c2n[nH]c3c2cnc2ccc(F)cc23)cc1,0,-,-,0,-,-
COc1ccc(N=c2oc3c(OC)cccc3cc2C(=O)NCc2ccco2)cc1OC,0,0,0,33,0,0
COc1ccc(NC(=S)N(CCC(C)C)C2CCN(C(C)C)CC2)cc1,0,-54,-,0,0,0
O=C(NCCN1CCN(c2ccccc2F)CC1)C1CCCN(S(=O)(=O)c2cnc[nH]2)C1 (stereo not drawn),0,-56,0,0,0,0
COc1ccc(Cc2ccccc2C(=O)O)cc1,0,0,-,0,-,0
O=C(Nc1ccccc1C(=O)NC1CC1)c1ccc([N+](=O)[O-])o1,0,-63,-,0,-,0
CCCCC[C@H]1CN(CCCC)C(=O)[C@@H]1CC(=O)NCc1ccccc1,0,0,-,34,0,0
CCc1nnc(NS(=O)(=O)c2ccc(NC(=O)c3cccc(Cl)c3)cc2)s1,0,-68,0,0,0,0
Cc1ccc(-c2ccc(C3C4C=CCCC4(C)C(=O)N3Cc3ccccc3)c(F)c2)cc1 (stereo not drawn),-,-,0,-,-,-
SMILES,PTHR1 ag,D3 antag,CBFb RUNX1 block,D3 ag,MBNL1 CUG block,a7 integrin act
C=CCNCCCCOc1ccc(C)cc1[N+](=O)[O-],0,-82,0,0,0,0
CCN1CCN(c2ncc(C(=O)N3CCCc4ccccc43)c3ccccc23)CC1,0,-69,0,0,0,0
Cc1ccc(N(CC2=NCCN2)c2cccc(O)c2)cc1,0,-63!,0,0,0,-
NC(=O)Nc1ccc(C(=O)OCC(=O)Nc2ccc(Cl)cn2)cc1,0,0,0,0,-,0
CCOC(=O)N1CCC(NCCNC(=O)c2ccc(F)c(F)c2)CC1,0,-99,-,0,-,0
Clc1cccc(Cc2c(C3CCCCC3)nc3ccc(Cl)cn23)c1,0,0,-,0,-,-
O=C(Cn1c(-c2cccs2)cc2cc(F)ccc21)NCCCN1CCN(c2ccccc2F)CC1,0,-,-,0,-,-
CC(C)N1C/C(=C/c2cccnc2)C(=O)/C(=C/c2cccnc2)C1,0,?,0,0,?,0
CCC(C)NC(=O)CC(NS(=O)(=O)c1ccc(Cl)cc1)c1ccco1 (stereo not drawn),0,-53,0,0,0,0
CCn1c(C)nc2cc(S(=O)(=O)N3CCCCC3)ccc21,0,0,0,0,0,0
Cc1ccsc1/C=N/n1c(-c2ccco2)n[nH]c1=S,0,-59,0,0,0,0
CCc1nnc(NS(=O)(=O)c2ccc(NC(=S)NC(=O)/C=C/c3ccc(C(C)C)cc3)cc2)s1,0,-129,0,0,0,0
CCn1c(C(=O)OC)cc2c1ccn2-c1ccc(F)cc1,0,-77,0,0,0,0
COc1ccc(S(N)(=O)=O)cc1C(=O)NCCCN1CCN(c2ccccc2OC)CC1,0,-91.9,0,0,0,0
COc1ccc(Nc2nnc(SCC3CCCO3)s2)cc1 (stereo not drawn),0,0,0,0,0,0
O=C(CSc1oc(-c2ccccc2)nc1S(=O)(=O)c1ccccc1)c1ccccc1,0,-,-,53,-,-
CC(=O)c1ccc(OCCCN2CCCCC2)cc1,0,-71.8,0,0,0,0
CCCCCCCCCCCCCC[C@@H](O)[C@@H](O)[C@@H](N)CO,-,-,0,-,-,-
O=C(NC1CCCC1)C(C1CC1)n1c(-c2ccccn2)nc2ccccc21 (stereo not drawn),0,0,-,0,-,-
COc1cccc(NC(=S)N(CCCN2CCOCC2)C(C)c2cc3ccccc3o2)c1 (stereo not drawn),0,-55,0,0,0,?
O=C(NCCc1ccccc1)c1[nH]c(C(F)(F)F)nc1-c1ccccc1,0,0,-,0,-,-
COc1ccc(OC)c(NC(=O)COC(=O)CCc2ccc(S(=O)(=O)N3CCOCC3)cc2)c1,0,0,-,0,-,0
Nc1ccnn1-c1ccccc1,0,0,0,0,0,0
COc1ccc(-c2ccc(OC)c([C@H]3[C@H]4C=CC[C@@H](C)[C@@H]4C(=O)N3Cc3ccccc3)c2)cc1C,0,0,0,0,0,0
CCN(CC)CCn1c(NCc2cc(OC)ccc2OC)nc2ccccc21,0,-88,0,0,0,0
Cc1ccc(S(=O)(=O)NCCc2cn3nc(C)c(C)nc3n2)cc1C,0,0,-,0,0,0

# Compound activity (PubChem BioAssay)
